Test results from PubChem BioAssay AID602438 (Sanford-Burnham Center for Chemical Genomics, 2012).
Out of some 360,000 compounds screened, about 3,100 (0.86%) were called active.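 Rule for the calls: active = inhibition or corrected inhibition above about 18%, plus a signal ratio from 0.5 to 1.5 (limit read from the data, passing the limit was not always enough); inactive = the rest.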 The full list was thinned out, with actives kept by preference.

These compounds were tested against Neuropilin-1 (Homo sapiens) (UniProt O14786) (assay: modulators of CendR peptide binding to NRP-1, primary screen, biochemical, fluorescence polarization, uHTS (AID 602438)). Conditions: FAM-RPARPAR peptide binding to NRP-1, fluorescence polarization; at 25 µM; hits give high values.
Sequence of Neuropilin-1 (Homo sapiens) (O14786 whole entry, looked up): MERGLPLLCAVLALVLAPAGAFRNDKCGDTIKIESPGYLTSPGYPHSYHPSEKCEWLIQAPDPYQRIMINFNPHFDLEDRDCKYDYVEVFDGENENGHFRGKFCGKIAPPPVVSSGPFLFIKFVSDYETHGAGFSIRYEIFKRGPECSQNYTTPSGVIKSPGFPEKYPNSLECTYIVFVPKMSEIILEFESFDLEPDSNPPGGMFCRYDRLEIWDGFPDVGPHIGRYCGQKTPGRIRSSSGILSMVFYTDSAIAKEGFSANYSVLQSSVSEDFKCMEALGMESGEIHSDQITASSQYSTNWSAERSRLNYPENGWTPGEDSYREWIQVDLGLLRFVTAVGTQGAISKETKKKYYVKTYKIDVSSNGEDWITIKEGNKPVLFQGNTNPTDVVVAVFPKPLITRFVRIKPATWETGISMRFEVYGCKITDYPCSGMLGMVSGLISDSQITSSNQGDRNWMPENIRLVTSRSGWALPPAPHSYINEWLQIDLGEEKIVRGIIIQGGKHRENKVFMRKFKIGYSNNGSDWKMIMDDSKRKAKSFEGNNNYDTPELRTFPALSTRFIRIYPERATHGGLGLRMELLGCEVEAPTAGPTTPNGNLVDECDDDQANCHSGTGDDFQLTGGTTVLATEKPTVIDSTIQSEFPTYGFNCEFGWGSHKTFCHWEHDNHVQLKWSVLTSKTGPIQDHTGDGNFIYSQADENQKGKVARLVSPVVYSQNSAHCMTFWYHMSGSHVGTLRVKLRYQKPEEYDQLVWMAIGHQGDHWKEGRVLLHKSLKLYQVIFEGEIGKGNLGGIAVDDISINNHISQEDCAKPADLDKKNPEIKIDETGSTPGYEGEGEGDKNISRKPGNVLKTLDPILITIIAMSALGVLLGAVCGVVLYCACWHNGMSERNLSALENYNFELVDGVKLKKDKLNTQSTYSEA

inhibition, active:
O=C(O)C(c1cccs1)C1(O)CCCCC1 (stereo not given) 27.7%, CCc1oc(-c2ccc(OC)cc2)c(C(=O)OCCCCCO)c1C(C)OCCO (stereo not given) 23%, COc1ccccc1C(=O)COC(=O)COc1ccc(C#N)cc1 28.5%, C=CCOc1ccc(C2/C(=C(\O)c3c(C)[nH]c(C(=O)OC)c3C)C(=O)C(=O)N2CCN(C)C)cc1 (stereo not given) 29.5%, O=C(O)c1ccc(COc2c(F)c(F)cc(F)c2F)o1 45.5%, CC1C(C)N(C(=O)CCl)c2ccccc2N1C(=O)CCl (stereo not given) 27.7%, O=C(COc1ccc(/C=N/NS(=O)(=O)c2ccccc2)cc1)NCCc1ccccc1 31.8%, CCCCC1=CC2=CC(=O)C(C)(OC(=O)CC)C(=O)C2=CN1CCCOC(C)C (stereo not given) 29.4%, CC(C)(C)C(=O)c1cnc(Nc2ccccc2)s1 37.4%, CN(C)S(=O)(=O)Oc1ccccc1C(=O)Nc1ccccc1Cl 50.6%, Cc1ccc(C(=O)OCC(=O)NC(=O)Cc2ccccc2)c(O)c1 20.4%

inhibition, inactive:
COc1cccc(-n2cc3c(c2-c2ccccc2)c(=O)n(C)c(=O)n3C)c1 -0.7%, Cc1ccc(CC2CC(=O)N(c3nc(C)cc(C)n3)C2=O)cc1 (stereo not given) 13.2%, Cc1ccc(C(=O)NC(C)C(c2cccs2)N2CCOCC2)cc1C (stereo not given) -2%, Cc1cc(C)cc(N(CC(=O)N2CC=C(c3ccccc3)CC2)S(=O)(=O)c2c(C)noc2C)c1 -1.1%, CN(C)c1ccc2c(=O)[nH][nH]c(=O)c2c1 11.3%, CO[C@@H]1CN(C)C(=O)c2cc(NC(=O)Nc3cc(F)ccc3F)ccc2OC[C@H](C)N(C(=O)c2ccccn2)C[C@@H]1C 2.7%, O=C(c1cccc(F)c1)N1CCN(c2ccc([N+](=O)[O-])c3cccnc23)CC1 -12.9%, CCN(CC)S(=O)(=O)c1ccc(C(=O)N2CCN(C3=NS(=O)(=O)c4ccccc43)CC2)cc1 -0.8%, O=C(C1CCCO1)N(c1ccc(F)cc1)C1C=CS(=O)(=O)C1 (stereo not given) -10.6%, COc1ccc(OCC(=O)OCCN(C)C)cc1 1.6%, COc1ccc(S(=O)(=O)N2CCCC(C(=O)Nc3ccc(NC(=O)c4ccccn4)cc3)C2)cc1 (stereo not given) 0.1%, CC(C)c1ccc(S(=O)(=O)N2CCN(C(=O)c3ccc(N4CCCC4)c([N+](=O)[O-])c3)CC2)cc1 6.8%, CC1=C(C(N)=O)C(c2sccc2C)n2nnnc2N1 (stereo not given) -5.6%, CCN(CC)P(=O)(C(NC(=O)OC)C(F)(F)C(F)(F)C(F)(F)C(F)F)N(CC)CC (stereo not given) 0.3%, C=CCOc1cccc(CNn2cn[nH]c2=S)c1 -0.4%, CCCCC(=O)N(C)c1c(CC)nc2c(OCc3ccc(S(C)(=O)=O)cc3)cccn12 1.6%, O=C(NCCN1CCOC1=O)C1CCC(=O)N(CCc2ccc(Cl)cc2)C1 (stereo not given) -0.8%, CC(Oc1cc2oc(=O)c3c(c2cc1Cl)CCCC3)C(=O)NCc1ccncc1 (stereo not given) -1.5%, CCCCCn1nnnc1-c1nc2cc3ccccc3cc2[nH]c1=O 0%, CC(C)NC(=O)c1ccccc1S(=O)c1ccccc1C#N (stereo not given) -10.3%, CCn1c(C)nc2cc(C(=O)NNS(=O)(=O)c3ccc(C)cc3C)ccc21 -7%, Cc1ccc(CNS(=O)(=O)c2ccc3c(c2)N(C)CCO3)cc1 -8.8%, Cc1nn(CCCC(=O)NCc2ccccc2Cl)c(=O)c2nccn12 3.3%, O=C(N[C@H]1CC[C@H](CC(=O)N2CCCCC2)O[C@@H]1CO)c1cccc(F)c1 -5%, COc1ccc(Cl)cc1NC(=O)NCC1CCN(Cc2ccccc2F)CC1 -1%, Cc1ccc(NC(=O)CCN2C(=O)c3ccccc3C2=O)cc1C 15.6%, Cn1c(=O)cc(OCCCC(=O)N2CCN(c3ccccn3)CC2)c2ccccc21 -0.5%, Cn1cccc1Cc1nnc(SCC(=O)NCc2ccc3c(c2)OCO3)n1CCc1ccccc1 -7.4%, Cc1ccc(S(=O)(=O)NC(C)C(=O)NCc2ccc(Cl)cc2)cc1 (stereo not given) -8.1%, Cc1ccc(C)c(N(CC(=O)NCc2ccco2)C(=O)CCC(=O)Nc2ccccn2)c1 -4.5%, CSc1ccccc1NC(=O)c1cc(Cl)sc1Cl -5.4%, COc1nc(OC)nc(N(C)CCO)n1 14.8%, CCOC(=O)CSc1ccccn1 2.8%, COc1ccc(-c2oc3ncnc(NCCCO)c3c2-c2ccc(OC)cc2)cc1 4.1%, CC1OC2C(OC1C)N(S(C)(=O)=O)CCN2S(C)(=O)=O (stereo not given) -3.5%, Cc1ccc(S(=O)(=O)N(CC(=O)Nc2cccnc2)c2ccc(Br)cc2)cc1 0.4%, O=c1cc(Cl)c2ccccc2n1-c1ccccc1 0%, COC(=O)C1(C(=O)OC)C/C=C\CN(S(=O)(=O)c2ccccc2[N+](=O)[O-])CCC1 4.4%, COCCNC(=O)C1C(=O)Nc2ccccc2C(=O)N1c1ccc2c(c1)OCCO2 (stereo not given) -11.4%, O=C1CCN(CCCc2ccccc2)CCN1CCO 5.5%, COc1ccc(C2CC(c3cccs3)=NN2C(=O)COC(=O)c2cc3ccccc3cc2O)cc1OC (stereo not given) 6.7%, O=C(NC12CC3CC(CC(C3)C1)C2)N1CCCC(CO)C1 (stereo not given) -1.5%, Cc1ccc(S(=O)(=O)NC2(C(F)(F)F)NC(=O)N(CCc3ccccc3)C2=O)cc1 (stereo not given) 11.7%, CCOC(=O)CSc1nncc2ccc(OC)c(OC)c12 -16.1%
